Laboratory results published in PMC4336329 (PLoS ONE, 2015).
Hit rate of the full screen: of about 310,000 compounds, about 2,200 (0.71%) showed an effect of 50% or more. Effects have a minus sign here. The sample as a whole holds a higher share of strong results than the screen did.

Target: human ether-à-go-go-related gene (hERG) potassium channel (human, UniProt Q12809)
Experiment: primary screen, population patch clamp on CHO cells stably expressing hERG; higher = less effect of the substance

human ether-à-go-go-related gene (hERG) potassium channel, sequence (Q12809 whole entry, looked up): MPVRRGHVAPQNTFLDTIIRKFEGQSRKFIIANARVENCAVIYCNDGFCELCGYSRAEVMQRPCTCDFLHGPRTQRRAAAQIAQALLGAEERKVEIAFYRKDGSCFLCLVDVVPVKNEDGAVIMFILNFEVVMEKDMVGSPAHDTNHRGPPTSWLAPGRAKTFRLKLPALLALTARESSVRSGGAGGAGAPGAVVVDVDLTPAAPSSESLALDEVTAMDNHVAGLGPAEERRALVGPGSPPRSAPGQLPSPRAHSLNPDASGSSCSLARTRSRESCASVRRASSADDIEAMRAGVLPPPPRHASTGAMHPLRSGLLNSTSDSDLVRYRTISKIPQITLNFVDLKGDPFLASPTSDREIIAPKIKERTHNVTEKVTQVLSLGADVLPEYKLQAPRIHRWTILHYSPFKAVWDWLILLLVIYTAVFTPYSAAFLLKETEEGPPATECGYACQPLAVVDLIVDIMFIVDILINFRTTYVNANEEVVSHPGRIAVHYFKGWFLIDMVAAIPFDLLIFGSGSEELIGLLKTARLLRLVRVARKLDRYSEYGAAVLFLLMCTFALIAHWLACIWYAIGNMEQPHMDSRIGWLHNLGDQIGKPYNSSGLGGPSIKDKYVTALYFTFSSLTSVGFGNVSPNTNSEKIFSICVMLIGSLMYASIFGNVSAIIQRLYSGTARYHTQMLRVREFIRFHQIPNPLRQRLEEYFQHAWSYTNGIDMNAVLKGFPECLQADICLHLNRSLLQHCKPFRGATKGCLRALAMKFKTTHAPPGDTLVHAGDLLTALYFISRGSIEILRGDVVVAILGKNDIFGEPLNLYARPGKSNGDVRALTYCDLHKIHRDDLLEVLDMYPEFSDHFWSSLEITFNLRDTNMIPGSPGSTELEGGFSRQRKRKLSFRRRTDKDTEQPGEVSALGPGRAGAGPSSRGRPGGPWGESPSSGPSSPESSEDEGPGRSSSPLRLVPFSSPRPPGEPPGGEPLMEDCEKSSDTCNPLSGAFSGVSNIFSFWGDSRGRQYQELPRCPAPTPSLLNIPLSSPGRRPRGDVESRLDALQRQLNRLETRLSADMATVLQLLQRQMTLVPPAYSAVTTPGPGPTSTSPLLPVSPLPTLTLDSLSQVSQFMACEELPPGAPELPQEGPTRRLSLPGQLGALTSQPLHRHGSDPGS

Row | Compound | hERG current change (%, negative = inhibition) at 1uM
1 | CC(C)NC(=O)C1CCN(C2CCN(C(=O)c3cc4c(s3)CCCCC4)CC2)CC1 | 6.33%
2 | COc1ccc(CNC(=O)C2CC(c3cccc([N+](=O)[O-])c3)=NO2)cc1 (stereo not drawn) | 5.46%
3 | COc1cc(CN2CCN(c3cccc(C)c3C)CC2)cc(OC)c1O | -20.4%
4 | CC1CCN(CCCNC(=O)CCc2nnc3n(CCc4ccccc4)c(=O)c4ccccc4n23)CC1 | -52.4%
5 | O=C(Cn1cnc2c(oc3ccccc32)c1=O)NCC1CCCO1 (stereo not drawn) | 9.36%
6 | Clc1ccccc1CSc1nnc(-c2cccnc2)n1Cc1ccco1 | -14.2%
7 | CCCCc1nnc(NC(=O)COC)s1 | 16.3%
8 | COc1cccc(CN2CC(C(=O)N3CCCC3)CCC2=O)c1 (stereo not drawn) | 10.9%
9 | O=C(c1cccs1)N1CCN(C(=O)N2CCOCC2)CC1 | 15.2%
10 | CCOC(=O)C1(CCOc2ccccc2)CCN(Cc2ccc3c(c2)OCCO3)CC1 | -25.8%
11 | Cc1cccc2[nH]c3c(N4CCN(C(=O)c5ccco5)CC4)ncnc3c12 | -5.77%
12 | COc1ccc(F)cc1S(=O)(=O)NCC(c1ccc2c(c1)OCO2)N1CCN(C)CC1 (stereo not drawn) | -12.6%
13 | O=C(NCC1(O)CCCCC1)C1CCC(=O)N(Cc2ccccc2F)C1 (stereo not drawn) | 15.8%
14 | COc1ccc(Nc2nnc(Cc3ccncc3)c3ccccc23)c(OC)c1 | -66.6%
15 | COc1ccc(CCNC(=O)c2cc3c(=O)n4cccc(C)c4nc3n(CCCN3CCOCC3)c2=N)cc1 | -85.1%
16 | CCN1CCN(c2ccc(S(=O)(=O)N3CCCCC3)cc2NC(=O)c2ccc([N+](=O)[O-])o2)CC1 | -73.3%
17 | C/C=C\C(=O)Nc1cccc(C2=NOC3(C2)C[C@@H](C(N)=O)N(C(=O)c2ccccc2)C3)c1 (stereo partly drawn) | 11.6%
18 | COC(=O)C1=C(CSCc2ccco2)NC(=O)NC1c1cc(C)ccc1C (stereo not drawn) | -8.26%
19 | COc1ccccc1N1CCN(CCN(C(=O)C2CCCCC2)c2ccccn2)CC1.O=C(O)/C=C\C(=O)O | 4.2%
20 | COc1ccc(CNS(=O)(=O)c2ccc(-n3cnnn3)c(OC)c2)cc1 | -2.65%
21 | Cc1ccc(C)c(CN2C(=O)CSc3ccc(C(=O)NCCN4CCOCC4)cc32)c1 | 20.1%
22 | O=C(CNC(=O)c1ccccc1F)NCCc1ccc(Cl)cc1Cl | 7.52%
23 | CCCCCn1c(N)c(C(=O)NCCN2CCOCC2)c2nc3ccccc3nc21 | -0.506%

Row | Compound | hERG current change (%, negative = inhibition) at 1uM
24 | COc1ccc(-c2noc(CSc3nc4ccccc4c(=O)n3-c3ccccc3)n2)cc1 | 1.58%
25 | O=c1[nH]c2cc3c(cc2cc1CN(Cc1ccco1)C(=S)NCC1CCCO1)OCCO3 (stereo not drawn) | 15.1%
26 | CN1CCN(S(=O)(=O)c2ccc(N3CCN(C(c4ccccc4)c4ccccc4)CC3)nc2)CC1 | 18.9%
27 | COc1cccc(N2CCN(CC(=O)c3c(C)[nH]c4ccccc34)CC2)c1 | -10.9%
28 | Cc1sc2ncnc(NCC(C)(C)N3CCOCC3)c2c1C | -63.6%
29 | O=c1c2c3c(sc2nc2n1CCCCC2)CCC3 | 10.9%
30 | COc1ccc(-c2nn(C)c(=O)c3ccccc23)cc1CNC(=O)CN1CCOCC1 | 6.56%
31 | COC(=O)c1ccc(NC(=O)CCN2CCN(CCC(=O)Nc3ccc(C(=O)OC)cc3)CC2)cc1 | 1.76%
32 | COc1cc(OC)cc(C(=O)NCCCN2CCN(CCCNC(=O)c3cc(OC)cc(OC)c3)CC2)c1 | -18.8%
33 | CCCC(c1nnnn1C1CCCCC1)N1CCN(C2CCCC2)CC1.Cl (stereo not drawn) | -16.6%
34 | COC(=O)c1ccccc1NC(=O)CN1CCN(C23CC4CC(CC(C4)C2)C3)CC1 | -75%
35 | Cc1cccc(NC(=O)CN2CCN(C(=O)C3CCC3)CC2)c1C | -7.56%
36 | COc1cc(/C=C2\C(=N)N3N=CSC3=NC2=O)ccc1OS(=O)(=O)c1ccccc1 | 6.08%
37 | COc1ccccc1/C=C(/NC(=O)c1ccccc1)C(=O)NCCCn1ccnc1 | 13.6%
38 | Cc1ccc(C(=O)NNC(=O)c2n[nH]c(=O)c3ccccc23)cc1C | 5.71%
39 | CCc1ccc(NC(=O)c2nc(S(=O)(=O)Cc3ccccc3)ncc2Cl)cc1 | 20.7%
40 | COc1cc(NS(=O)(=O)c2ccc(NC(=O)/C=C/C(=O)O)cc2)nc(OC)n1 | 5.24%
41 | CCOC(=O)C1CCN(C/C=C/c2ccccc2[N+](=O)[O-])CC1 | -57%
42 | N[C@@H]1CONC1=O | 18.7%
43 | O=C(N/C(=C\c1ccc([N+](=O)[O-])cc1)C(=O)N1CCCCC1)c1ccccc1 | -73.2%
44 | COc1cc(/C=N\NC(=O)C(C)(C)O)ccc1OC/C=C/c1ccccc1 | 13%
45 | Cc1c(Cl)c(C(=O)Nc2nc3ccccc3n2CCN2CCCCC2)nn1C | -61.5%
